We go through eight sequences from article PMC8384837, “Expanding the binding specificity for RNA recognition by a PUF domain”.

Common to all, as to experiment: yeast three-hybrid, YBZ-1, SC-Leu-His + 0.5 mM 3-AT, 4 days
Holding throughout (conditions): tags: N-Gal4 AD-HA kept; label: inside an RPR1-promoter hybrid RNA with tandem MS2 sites; ssRNA

One assay has as its target PUM1 PUF domain R5-KHW (Homo sapiens, UniProt Q14671 828-1176, C1007K;R1008H;Q1011W). The method, boiled down:
(§1)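 The interaction score is the log change in variant frequency from input to selection. Scores were computed in log2 with a pseudocount of 1 for absent variants, using Illumina sequencing of PCR-amplified repeat regions. The input came from four days on SC-Leu and the selection from four days on SC-Leu-His + 0.5 mM 3-AT. The cells were strain YBZ-1 (LexA–MS2 coat fusion, HIS3 reporter) co-expressing Pumilio-1 PUF domain libraries and matching RNA elements from a centromeric plasmid.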

Another assay addresses PUM1 PUF domain R5-LYC (Homo sapiens, UniProt Q14671 828-1176, C1007L;R1008Y;Q1011C). The procedure, abridged:
as §1

The target of another assay is PUM1 PUF domain R4-VPA (Homo sapiens, UniProt Q14671 828-1176, N971V;H972P;Q975A). The method, boiled down: as §1
The next assay has as its target PUM1 PUF domain R4-DHL (Homo sapiens, UniProt Q14671 828-1176, N971D;Q975L). The procedure, abridged: as §1
The next assay has as its target PUM1 PUF domain R4-NNH (Homo sapiens, UniProt Q14671 828-1176, H972N;Q975H). The method, boiled down: as §1
The next assay concerns the target PUM1 PUF domain R4-PYL (Homo sapiens, UniProt Q14671 828-1176, N971P;H972Y;Q975L). The procedure, abridged: as §1
Another assay addresses PUM1 PUF domain R4-CMS (Homo sapiens, UniProt Q14671 828-1176, N971C;H972M;Q975S). The procedure, abridged:
as §1

The target in another assay is T1, PUM1 PUF domain R6-VWY (Homo sapiens, UniProt Q14671 828-1176, N1043V;Y1044W;Q1047Y).
T1 sequence: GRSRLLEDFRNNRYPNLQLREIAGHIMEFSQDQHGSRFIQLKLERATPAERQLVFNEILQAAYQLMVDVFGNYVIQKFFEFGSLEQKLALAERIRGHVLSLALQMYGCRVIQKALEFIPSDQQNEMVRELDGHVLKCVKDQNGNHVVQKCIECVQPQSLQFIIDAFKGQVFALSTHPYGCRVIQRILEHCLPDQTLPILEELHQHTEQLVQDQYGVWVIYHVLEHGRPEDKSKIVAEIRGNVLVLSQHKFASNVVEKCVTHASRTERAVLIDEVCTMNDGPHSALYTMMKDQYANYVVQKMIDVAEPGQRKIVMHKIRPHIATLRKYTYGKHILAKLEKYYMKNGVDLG
The procedure, abridged: as §1

In another assay the target is PUM1 PUF domain R1-KCV (Homo sapiens, UniProt Q14671 828-1176, S863K;R864C;Q867V). The procedure, abridged:
as §1

For a further assay, the target named is PUM1 PUF domain R5-GVE (Homo sapiens, UniProt Q14671 828-1176, C1007G;R1008V;Q1011E). The procedure, abridged: as §1

As to “GGCUAGAACUAGUGGAUCCCCCGGCGCCCGGCGGCUCGAGCCCGGGUAAGUGUUAAUAGUCUGCAUGCCGCCGGGCGCCAUGCCUGCAGGUCGACUCUAGAAAACAUG”, the binding signal with PUM1 PUF domain R5-KHW was 3.92 log2 enrichment (interaction score); in the assay with PUM1 PUF domain R5-LYC, 2.27 log2 enrichment (interaction score).
Take “GGCUAGAACUAGUGGAUCCCCCGGCGCCCGGCGGCUCGAGCCCGGGUAAGUGUAUAUAGUCUGCAUGCCGCCGGGCGCCAUGCCUGCAGGUCGACUCUAGAAAACAUG”: the binding signal with PUM1 PUF domain R4-VPA is 3.26 log2 enrichment (interaction score); with PUM1 PUF domain R4-DHL, 3.13 log2 enrichment (interaction score); in the assay with PUM1 PUF domain R4-NNH, 2.5 log2 enrichment (interaction score); with PUM1 PUF domain R4-PYL, 3.32 log2 enrichment (interaction score); with PUM1 PUF domain R4-CMS, 3.01 log2 enrichment (interaction score).
On to “GGCUAGAACUAGUGGAUCCCCCGGCGCCCGGCGGCUCGAGCCCGGGUAAGUGAAAAUAGUCUGCAUGCCGCCGGGCGCCAUGCCUGCAGGUCGACUCUAGAAAACAUG”, for which the binding signal with PUM1 PUF domain R6-VWY was 3.66 log2 enrichment (interaction score).
As for “GGCUAGAACUAGUGGAUCCCCCGGCGCCCGGCGGCUCGAGCCCGGGUAAGUGUAAAUUGUCUGCAUGCCGCCGGGCGCCAUGCCUGCAGGUCGACUCUAGAAAACAUG”, the binding signal in the assay with PUM1 PUF domain R1-KCV was 3.99 log2 enrichment (interaction score).
With “GGCUAGAACUAGUGGAUCCCCCGGCGCCCGGCGGCUCGAGCCCGGGUAAGUGUGAAUAGUCUGCAUGCCGCCGGGCGCCAUGCCUGCAGGUCGACUCUAGAAAACAUG”, the binding signal in the assay with PUM1 PUF domain R5-GVE was 3.01 log2 enrichment (interaction score).
On to “GGCUAGAACUAGUGGAUCCCCCGGCGCCCGGCGGCUCGAGCCCGGGUAAGUGUAAAUAGUCUGCAUGCCGCCGGGCGCCAUGCCUGCAGGUCGACUCUAGAAAACAUG”, for which the results for the binding signal in the assay with PUM1 PUF domain R4-VPA, with PUM1 PUF domain R4-DHL and with PUM1 PUF domain R5-LYC were 1.54 log2 enrichment (interaction score), 2.49 log2 enrichment (interaction score) and 3.33 log2 enrichment (interaction score), respectively.
Turning to “GGCUAGAACUAGUGGAUCCCCCGGCGCCCGGCGGCUCGAGCCCGGGUAAGUGUACAUAGUCUGCAUGCCGCCGGGCGCCAUGCCUGCAGGUCGACUCUAGAAAACAUG”, the figures for the binding signal with PUM1 PUF domain R4-VPA and in the assay with PUM1 PUF domain R4-CMS were 1.62 log2 enrichment (interaction score) and 2.83 log2 enrichment (interaction score), respectively.
With “GGCUAGAACUAGUGGAUCCCCCGGCGCCCGGCGGCUCGAGCCCGGGUAAGUGUCAAUAGUCUGCAUGCCGCCGGGCGCCAUGCCUGCAGGUCGACUCUAGAAAACAUG”, in the assay with PUM1 PUF domain R5-KHW, the binding signal was 2.97 log2 enrichment (interaction score).
